Reference: ChEMBL document CHEMBL3988442, “University of Dundee, Small-Polar-MMV Screening Library” (2021)
About 1,200 (3.2%) of roughly 38,000 compounds showed an effect of 50% or more. The median lay at about -58%. The sample as a whole holds a higher share of strong results than the screen did.

system: Plasmodium falciparum; test: Calibr Malaria Delayed Death Assay SOP; type: functional, organism-based; design: scale not given: in the data most compounds retested in dose-response had high values; conditions: concentration 4.99e-06 (unit not given; other assays of the set use mol/L)

SMILES | Percent Effect
COC[C@@H]1CCC[C@]12CN(S(=O)(=O)c1cn(C)cn1)CCO2 | -139.4%
COc1ccc(C)cc1CC(=O)NC1(C#N)CCOCC1 | -117.4%
O=C(O)C(F)(F)F.O=S(=O)(C1CC1)N1CCC2(CCCN(c3ncccn3)C2)C1 (stereo not given) | -10.57%
CN(Cc1cccc(F)c1)C(=O)CN1CCOC(Cn2cncn2)C1 (stereo not given) | -118.2%
CN(C(=O)Nc1nncs1)C1CCN(c2ccccc2Cl)C1=O (stereo not given) | -21.66%
Cc1noc(C)c1CCC(=O)N1CCCCC1CNS(C)(=O)=O (stereo not given) | -22.15%
COc1cc(C2CC(=O)Nc3c2c(=O)[nH]n3C2CCCCC2)ccc1O (stereo not given) | -62.17%
CCCn1nccc1C(=O)Nc1nc(C)c(C)s1 | -95.22%
Cc1cc(NC(=O)Cc2ccccc2O)c[nH]c1=O | -29.46%
CCS(=O)(=O)N1CCc2ccc(NC(=O)NC(C)(C)C)cc21 | -106.6%
CCCN(CCC)c1nc(N)nc(-c2cc(Cl)ccc2OC)n1 | -49.81%
NC(=O)C1CN(Cc2c(O)ccc3oc4c(c23)CCCC4)CCO1 (stereo not given) | -24.38%
O=C(NCc1ccc2c(c1)OCO2)c1ccccc1C1CCNC1 (stereo not given) | -7.767%
NC(=O)C1CCC(NC(=O)COc2ccc(Cl)c(Cl)c2)CC1 (stereo not given) | 13.16%
CCCc1cc(N2CCC(Cc3cccc(C(N)=O)c3)C2)nc(C)n1 (stereo not given) | -73.24%
CN(Cc1ccccc1)c1ncccc1CNC1CCC1 | 69.98%
O=C(C1CCCC1)N1CCC(c2n[nH]c3nccnc23)CC1 | -90.69%
CNS(=O)(=O)CC(=O)N(Cc1c(F)cccc1Cl)C1CC1 | -68.94%
CCC(c1ccc(F)cc1)S(=O)(=O)CCO (stereo not given) | -152%
COc1c(C(N)=O)cn(C)c1-c1nc2cc(NC(C)=O)ccc2n1C | -29.86%
O=C(O)C(F)(F)F.O=C(O)C(F)(F)F.O=C(O)C(F)(F)F.OCCN1CCC2(CC1)CC(NCc1ccccn1)c1ccccc1O2 (stereo not given) | 70.8%
Cn1ccnc1CN1CCN(CC(=O)NCc2ccccc2F)CC1 | -19.05%
CCN1CCN(C2CCN(Cc3nnc(C4CC4)o3)CC2)C1=O | -106.8%

SMILES | Percent Effect
Cc1nc(NC(=O)c2c(-n3cnnn3)sc3c2CCC3)sc1C | -110.9%
CC(C#N)CSc1ccccc1NCC(=O)Nc1ccccc1 (stereo not given) | -74.13%
CN(C)c1nc(N)nc(CN2CCC(c3ccccc3)CC2)n1 | 80.66%
CN(C)C1CCN(C(=O)c2ccnn2-c2ccc3ccccn23)CC1.O=C(O)C(F)(F)F | -10.05%
CN1CCCC(CNC(=O)CN(C)S(=O)(=O)c2cccnc2)C1 (stereo not given) | -82.06%
CCc1cnc(C)nc1NCCN1CCCCCC1 | 42.39%
Cc1cnc(-n2cnnc2)c(-c2cccc3c2CCNC3)c1 | -33.7%
COc1ccc(CCC(=O)NCCN2CCC(c3cccs3)CC2)cc1 | 74.85%
CCC(O)(CNCc1ncc[nH]1)c1ccc(Br)cc1 (stereo not given) | 65.85%
Cc1ccc(C)c(S(=O)(=O)NCCOc2ccc3nnc(C)n3n2)c1 | -6.832%
CCOc1ccc(OCC)c(NCc2cc(C)on2)c1 | -105.8%
COc1ccccc1N1CCC(CNCc2cccc(O)c2)C1 (stereo not given) | 55.7%
CCCN(C(=O)CN1CCn2c(nnc2C2CC2)C1)C1=CCCCC1 | -109.1%
O=C(c1cscn1)N1CCc2ncc(Cn3cncn3)n2CC1 | -88.92%
COc1ccc(CN2CCN(CCn3ccnc3)CC2)cc1F | -77.09%
Oc1cccc(-c2cc(C3CCN(Cc4cncnc4)C3)ccn2)c1 (stereo not given) | -16.47%
CCc1ccc2nc(NCCOCCO)cc(C)c2c1 | -140.8%
Cc1ncc(CNCC(C)O)c2cc(C(=O)c3ccc(Br)cc3)oc12.Cl (stereo not given) | 8.12%
Cc1ccc(OCC2CCCN(c3nc(CO)cs3)C2)cc1 (stereo not given) | -23.08%
Fc1ccccc1C1(CNC2CCOC3(CCOCC3)C2)CCCC1 (stereo not given) | 75.67%
CN1CCN(c2ccccc2NC(=O)NCCc2ccccc2)CC1 | 83.6%
CN1CCN(C(=O)c2cc3occc3n2Cc2ccccc2F)CC1 | -0.5316%
CC1CCCN(C(=O)CNC(=O)c2ccoc2)C1 (stereo not given) | -96.13%

SMILES | Percent Effect
COc1cccc(OCC(=O)N(C)c2cccnc2)c1 | -135.2%
O=C(CNc1cc(-n2cnnn2)ccc1F)Nc1cc(F)ccc1F | 1.352%
CC(C)(C)NC(=O)C1CCCCN1Cc1nccn1CC(F)(F)F (stereo not given) | -48.44%
COc1ccc(C(C)NC(=O)N2CCNC(=O)CC2)cc1F (stereo not given) | -89.17%
Cc1nc(CNC(=O)Nc2cc(F)ccc2OC(F)F)no1 | -136.5%
CCc1[nH]c2c(CNc3cncc(C(=O)OC)n3)cc(C)cc2c1C | -28.2%
COc1ccc(NC(=O)CCN2CC=C(c3cnn(C)c3)CC2)c(C)c1 | -34.98%
Cc1occc1-c1nnc2n1NC(N)=C(C#N)S2 | -74.61%
O=C(c1ccnnc1)N1CCc2onc(Cn3cccn3)c2C1 | -67.89%
Cc1nc(NCc2coc(-c3ccccc3)n2)cc(C2CCNCC2)n1 | -7.041%
CC1CN(C(=O)NCCNc2cnccn2)CCO1 (stereo not given) | -97.79%
CCSc1ncc(CN2CCC(O)(CN3CCOCC3)C(C)(C)C2)cn1 (stereo not given) | 16.41%
Cc1nc(-c2cccc(N3CCC(N4CCCC(C#N)C4)CC3)c2)cs1 (stereo not given) | -24.98%
COc1cc2c(cc1CN1CCCCC1CN1CCOCC1)CCC2 (stereo not given) | 64.85%
CC(=O)N1CCC2(CC1)c1ncc(-c3ccc(F)cc3)n1CCN2C | -51.39%
CCc1ccc(C(C)NCc2nccn2Cc2ccccc2)o1 (stereo not given) | -17.05%
Cc1ccc(F)cc1CC(=O)N1CC[C@@]2(O)CCNC[C@H]2C1 | -30.21%
Cc1cc(CNC(=O)NCc2ccccc2N2CCOCC2)no1 | -32.16%
Cc1nn(C)c2ncc(NC(=O)N3CCCCCC3)cc12 | -40.12%
Cc1cnn(C2CN(CCOc3ccccc3C#N)C2)c1 | -94.34%
CN1C(=O)C2(CCN(c3nccc4occc34)CC2)c2ccccc21 | -46.41%
CCN1CCC(CNCc2cc(OC)ccc2OC)C1 (stereo not given) | 56.22%
COc1ccc(OCC2CCCN(c3nc(CO)cs3)C2)cc1 (stereo not given) | -52%

SMILES | Percent Effect
NC1CCCCN(Cc2cc(-c3ccccc3OC(F)(F)F)no2)C1 (stereo not given) | 70.63%
Cc1nc(C)n(CC2CCCCN2c2ncnc3ccsc23)n1 (stereo not given) | -49.26%
CC(C)c1cccc(S(=O)(=O)NCCCN2CCC(O)CC2)c1 | 31.74%
NCC(=O)N1CCCCC1c1ccc(F)cc1 (stereo not given) | 85.19%
Cc1cc(NC(=O)N2CCCC2CN2CCOCC2)nn1C (stereo not given) | -54.38%
CCN1CCN(C2CCN(CCOc3ccc(F)cc3)CC2)C1=O | -7.395%
Cc1cc(N(C)CC2COc3ccccc3O2)nc(N)n1 (stereo not given) | 46.69%
CC(C)Nc1nc(N2CCCC2)nc2c1CCN(S(C)(=O)=O)CC2.O=C(O)C(F)(F)F.O=C(O)C(F)(F)F | 51.48%
O=C1CC2(CCSC2)C(=O)N1Cc1coc(-c2ccccc2)n1 (stereo not given) | -69.36%
CN1CCN(C[C@@H]2OC[C@H]3CN(Cc4ccsc4)CC[C@H]32)CC1.O=C(O)C(F)(F)F.O=C(O)C(F)(F)F.O=C(O)C(F)(F)F | 7.397%
CC(C)n1cnnc1CN(C)C(=O)C1CCCN(C2CCN(C)CC2)C1 (stereo not given) | -93.39%
O=C(C1CCC1)N1CCC(=O)N(C2CC2)Cc2cc(F)ccc21 | -6.345%
O=S(=O)(NCCN1CC=CC1)c1ccc(Cl)cc1 | 75.13%
CC(=O)Nc1ccc(CNc2cccc(CS(C)(=O)=O)c2)cc1 | -47.89%
O=C(c1cccc2c1OCCO2)N1CCCC(n2cccn2)C1 (stereo not given) | -57.7%
CC(C)(CNC(=O)C(C)(C)c1ccccc1F)C(N)=O | -90.26%
Cc1csc(C(=O)NCCn2nc(-n3cncn3)ccc2=O)c1 | -119.2%
CCN1CCCC2(CCN(Cc3nnc(C4CC4)o3)C2)C1=O (stereo not given) | -40.49%
CCOc1ccc2nc(CN3CCC(CN)C3)ccc2c1 (stereo not given) | 85.08%
Cc1nccn1-c1ccc(C(C)NCCc2ccccn2)cc1 (stereo not given) | 9.885%
CCn1cnc2c(cnn2-c2cccc(C)c2C)c1=O | -109.7%
